Shown are actives, neighbours in structure and some others; about 1.9% of the full set was active somewhere.
TNF necrop inh: inhibitors of TNF-alpha triggered necroptosis, primary screen, cell-based, Jurkat FADD-/-, single concentration. activation (protection from cell death), % at 10 µM. Jurkat FADD-/- TNF necroptosis rescue, ATP luminescence, 24 h; 0 = TNF only, 100 = no-TNF cells. 220,000 compounds, 0.068% hits;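 active = activation, meaning protection from cell death, of at least 50% relative to plate controls; inactive = activation below 50%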;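 note: necroptosis triggered by 40 ng/mL TNF-alpha added together with compound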
HSF-1 act: HSF-1 activators, primary screen, NIH3T3-HGL cells, MG132 stress, luminescence, single point. NIH3T3-HGL HSF-1 luciferase reporter, 8 h; 100% = twice DMSO control signal. activation, % at 9 µM. 300,000 compounds, 1.7% hits. AID 504408, 2011;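 active = mean replicate activation of at least 50% with a set share of replicates each reaching 50%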
Hsp70 activator: Hsp70 transcriptional activators, primary screen, cell-based, HeLa, Hsp70 promoter luciferase, luminescence, 10 µM; HeLa Hsp70 promoter luciferase reporter; scaled: vehicle 0, proteasome-inhibitor control 100%; activation, % at 10 µM; 200,000 compounds, 0.04% hits; AID 1203, 2008;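 active = activation above the mean across all tested compounds plus 3 SD, cutoff set per campaign, cut at about 5.5% in these data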
L929 necroptosis: inhibitors of zVAD-triggered necroptosis, primary screen, L929 cells; L929 zVAD necroptosis rescue, ATP luminescence, 24 h; with zVAD 60 µM; AID 1377, 2008; 220,000 compounds, 0.38% hits; viability rescue, % at 10 µM;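 active = activation, scaled between plate controls, above about 75%, limit read from the data; inactive = activation under that limit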
Large screens that a line does not name were inactive.

CCOC(=O)N/N=C\c1ccccc1OC/C=C/c1ccccc1	HSF-1 act 55.5 (no result: TNF necrop inh, Hsp70 activator, L929 necroptosis)
COc1ccccc1N1CCN(C(=O)CN(C)S(=O)(=O)c2cc(C)ccc2OC)CC1	none
Cc1nnc(NC(=O)C2CC(=O)N(c3ccccc3)C2)s1 (centres undefined)	none (no result: TNF necrop inh, Hsp70 activator, L929 necroptosis)
COc1cccc(-c2nc(N3CCCCC3)c3ccccc3n2)c1O	none (no result: TNF necrop inh, Hsp70 activator, L929 necroptosis)
Cc1ccc(C2C(C#N)=C(N)Oc3cc(C)oc(=O)c32)o1 (centres undefined)	none
N/C(=N\OC(=O)c1ccco1)c1ccccc1	HSF-1 act 55
Cc1cccc(C(=O)Nc2ccc(C(=O)/C=C/c3cccnc3)cc2)c1	HSF-1 act 162.9
CCCSc1nnc(Sc2nnnn2-c2ccccc2)s1	HSF-1 act 123
NC(=O)c1c(NC(=O)Cc2ccccc2)sc2c1CCN(Cc1ccccc1)C2	HSF-1 act 61.8 (no result: TNF necrop inh, Hsp70 activator, L929 necroptosis)
Cc1ccc(N2C(=O)Nc3ccc(Br)cc3C2(O)C(=O)NCCN(C)C)cc1C (centres undefined)	none (no result: TNF necrop inh, Hsp70 activator, L929 necroptosis)
COc1ccccc1NC(=O)CN1CCN(CC(=O)Nc2ccc(Cl)c(C(F)(F)F)c2)CC1	none (no result: HSF-1 act)
Cc1ccccc1CC(=O)NC1CCCc2ccccc21 (centres undefined)	HSF-1 act 65 (no result: TNF necrop inh, Hsp70 activator, L929 necroptosis)
C#CCSc1nnc(-c2ccc(OC)cc2)o1	HSF-1 act 66
Cc1ccc(C)c(NC2CCCCC2NS(=O)(=O)c2ccccc2)c1 (centres undefined)	HSF-1 act 83 (no result: TNF necrop inh, Hsp70 activator, L929 necroptosis)
COc1cccc(C(=O)Nc2ccc(-c3nnc(-c4ccco4)o3)cc2)c1	none
Cc1[nH]n(-c2ccccc2)c(=O)c1/C=N/N1C(=O)c2ccc3c4c(ccc(c24)C1=O)CC3	HSF-1 act 75
N/C(=N\OC(=O)c1ccc2ccccc2c1)c1ccccn1	none
Cc1[nH]n(-c2ccccc2)c(=O)c1C(C[N+](=O)[O-])c1ccccc1Cl (centres undefined)	HSF-1 act 146
COc1ccc(-c2nnc(SCC(=O)NCc3ccco3)n2C)cc1	none
O=C(Nc1ncc(Cc2ccccc2)s1)C1COc2ccccc2O1 (centres undefined)	TNF necrop inh 55.1, HSF-1 act inconclusive
CC(=O)Nc1ccc(C(=O)OCc2ccc(Cl)c(Cl)c2)cc1	HSF-1 act 57
C/C(=N\NC(N)=S)C1=CCC2C3CC[C@H]4CC(O)CC[C@]4(C)C3CC[C@]12C (some centres undefined)	HSF-1 act 51 (no result: TNF necrop inh, Hsp70 activator, L929 necroptosis)
CSc1ccc(-c2nnn(Cc3ccc(Br)cc3)n2)cc1	none
CSCC[C@H](NC(=O)c1nn(C)c(=O)c2ccccc12)c1nc2ccccc2[nH]1	none
Cc1occc1C(=O)O/N=C(\N)c1ccc(Cl)cc1	HSF-1 act 58 (no result: Hsp70 activator)
COc1ccc(-n2c(=S)[nH]c3cc(C(=O)NC4CCCCC4)ccc3c2=O)c(OC)c1	HSF-1 act 59.7
CC(C)CCN1C(=O)C2(OCCCO2)c2cc(Cl)ccc21	none (no result: TNF necrop inh, Hsp70 activator, L929 necroptosis)
Cc1ccc(S(=O)(=O)NC(=O)Nc2ccc(C)cn2)cc1	HSF-1 act 69 (no result: TNF necrop inh, Hsp70 activator, L929 necroptosis)
c1ccc(-c2nc3ccccc3s2)nc1	HSF-1 act 57.8
CC(=O)Nc1sc2c(c1C(N)=O)CCN(Cc1ccccc1)C2	none (no result: Hsp70 activator)
CCn1c(CSc2nc3ccccc3s2)nnc1SCC(=O)c1ccc(O)cc1O	none
Cn1c(CCCOc2ccc(Cl)cc2Cl)nnc1SCC(=O)Nc1ccc(F)c(Cl)c1	none
O=C(CCl)Nc1ccccc1Sc1ccc(Cl)cc1	none
COc1ccc(-c2nnc(SC(C)C(=O)Nc3cccc(Cl)c3)o2)cc1 (centres undefined)	HSF-1 act 109
COc1cccc(/C=N/Nc2ccc([N+](=O)[O-])cn2)c1O	HSF-1 act 96.1 (no result: TNF necrop inh, Hsp70 activator, L929 necroptosis)
O=C(CSc1nc2cc(Cl)ccc2c(=O)n1Cc1ccco1)Nc1ccc(S(=O)(=O)N2CCOCC2)cc1	HSF-1 act 78.9
O=C(/C=C/c1ccncc1)c1cc(Cl)ccc1O	HSF-1 act 59.1 (no result: Hsp70 activator)
COc1ccc([N+](=O)[O-])cc1NC(=O)c1cn(-c2ccc(Cl)cc2)c(=O)c2ccccc12	none
Cc1ccc(/C(N)=N/OC(=O)c2ccco2)cc1	HSF-1 act 55
O=C(/C=C/c1ccccc1)NC(NC(=S)Nc1cc(Cl)ccc1Cl)C(Cl)(Cl)Cl (centres undefined)	none
Clc1cc(Cl)c(OCc2nc(-c3ccccn3)no2)cc1Cl	HSF-1 act 109.8
CCNC(=O)/C(C#N)=C/c1c(N(Cc2ccccc2)Cc2ccccc2)nc2ccccn2c1=O	HSF-1 act 65.6
CCOC(=O)C1=C(C)NC(=O)NC1c1cc(Br)c(O)c(OC)c1 (centres undefined)	none
O=C(Nc1ccc2nc3ccccc3nc2c1)c1ccccc1	HSF-1 act 81.4
Cc1nnc(Sc2cc(C(=O)NCc3ccco3)c3ccccc3n2)s1	L929 necroptosis 97.0
CCCCN(Cc1ccco1)S(=O)(=O)c1csc(C(N)=O)c1	none (no result: TNF necrop inh, Hsp70 activator, L929 necroptosis)
O=C(O)CSc1cnc2ccccc2n1	none
O=[N+]([O-])c1ccc(N2CCCCCC2)c([N+](=O)[O-])c1	HSF-1 act 76.6
Cc1c(C(=O)NN2CCCCC2)nn(-c2ccc(Cl)cc2Cl)c1-c1ccc(I)cc1	none (no result: TNF necrop inh, L929 necroptosis)
CNC(=O)/C(C#N)=C/c1ccc(-c2ccc(Cl)cc2)o1	HSF-1 act 73
O=C1CC(N(Cc2ccc3c(c2)OCO3)C(=O)Nc2ccc(F)cc2)C(=O)N1c1ccccc1 (centres undefined)	HSF-1 act 57
CCOc1ccc2[nH]c(=O)c(C(c3nnnn3Cc3ccco3)N3CCN(C)CC3)cc2c1 (centres undefined)	none
CCOc1ccc(C(C)=O)cc1COc1cccnc1[N+](=O)[O-]	none (no result: TNF necrop inh, Hsp70 activator, L929 necroptosis)
CN(C)c1ccc(C(=O)/C=C/c2ccco2)cc1	HSF-1 act 68.1
Cn1c(SCc2cccc(C(F)(F)F)c2)nnc1-c1ccco1	HSF-1 act 58.7
O=C(CCCn1c(=S)[nH]c2cc3c(cc2c1=O)OCO3)NCc1ccco1	HSF-1 act 54.8
COC(=O)c1ccc(N2CCOCC2)c(NC(=O)c2ccco2)c1	none (no result: TNF necrop inh, Hsp70 activator, L929 necroptosis)
O=C(/C=C/c1ccco1)c1ccc(O)cc1	none
Cc1cc(NC(=O)c2ccc(C)c([N+](=O)[O-])c2)no1	none
CS(=O)(=O)NCCNc1ccc(C(F)(F)F)cc1[N+](=O)[O-]	none (no result: HSF-1 act)
O=C(CSc1nncc2ccccc12)Nc1cccc(O)c1	HSF-1 act 66.5 (no result: TNF necrop inh, Hsp70 activator, L929 necroptosis)
Cn1cc(C(=O)O)c(-c2ccc3c(c2)OCCCO3)n1	none (no result: TNF necrop inh, Hsp70 activator, L929 necroptosis)
CCN(CC)S(=O)(=O)c1ccc(NC(=O)C2CCCN(C(=O)c3ccc(Cl)cc3)C2)cc1 (centres undefined)	none
CN(Cc1ccccc1)C(=O)c1cc(-c2ccc(Br)cc2)on1	HSF-1 act 62
COC(=O)N/N=C\c1ccccc1OC/C=C/c1ccccc1	none (no result: TNF necrop inh, Hsp70 activator, L929 necroptosis)
O=C(Nc1ccc(F)cc1)c1cccc(C(=O)Nc2ccc(F)cc2)c1	none (no result: TNF necrop inh, Hsp70 activator, L929 necroptosis)
